Data taken from ChEMBL document CHEMBL1157539, “Thousands of chemical starting points for antimalarial lead identification” (Nature, 2010).

How the values were obtained:
Type in all cases: functional
Plasmodium falciparum [1] = test: GSK_TCMDC: Inhibition of Plasmodium falciparum 3D7 in whole red blood cells, using parasite LDH activity as an index of growth. Test compounds present at 2uM
Plasmodium falciparum [2] = test: GSK_TCMDC: Inhibition of Plasmodium falciparum Dd2 in whole red blood cells, using parasite LDH activity as an index of growth. Test compounds present at 2uM
HepG2 = test: GSK_TCMDC: Percent inhibition of human HepG2 cell line. Test compounds present at 10uM.

Structure (SMILES) | Inhibition (Plasmodium falciparum [1]) | Inhibition (Plasmodium falciparum [2]) | Inhibition (HepG2)
Nc1cccc(CNCc2ccc(-c3ccc(-c4nc5ccccc5[nH]4)s3)cc2)c1.O=C(O)C(F)(F)F | 100% | 93% | 12%
COc1cc(Cc2cnc(N)nc2N)ccc1OCC(=O)Nc1ccc(C)cc1 | 95% | 18% | 10%
Cl.O=C(NC1CCC(CCN2Cc3ccc(Br)cc3C2)CC1)c1cccc(-c2cccnc2)c1 (stereo not given) | 99% | 73% | 14%
CSc1c(CNCCCNc2cc(=O)c3ccccc3[nH]2)[nH]c2ccccc12 | 87% | 21% | 0%
COC(=O)c1ccc(CN2CCC(N(Cc3cccc(Oc4ccccc4)c3)S(=O)(=O)c3ccc(NC(C)=O)cc3)CC2)cc1 | 82% | 86% | 0%
Cl.Oc1c(Cl)cc(-c2ccccc2)cc1CNC1CCCCC1 | 97% | 95% | 5%
CCOc1ccc2nc(C)cc(N/N=C/c3ccccc3[N+](=O)[O-])c2c1 | 100% | 99% | 91%
Cc1ccc(C(NC(=O)c2ccccc2)c2ccc3cccnc3c2O)cc1 (stereo not given) | 92% | 72% | 53%
Cc1nc(SCC(=O)N2CCCC2=O)c2c(C)c(C)sc2n1 | 96% | 0% | 45%
O=C(N[C@@H](CC1CCCCC1)C(=O)NC1CCCCC1)c1ccc(O)c(-c2cccc(C(F)(F)F)c2)c1 | 100% | 95% | 0%
Oc1c(Br)cc2oc3c(c2c1CNCc1ccccc1)CCCC3 | 99% | 74% | 0%
Cc1ccnc2nc(C(=O)Nc3cc(Cl)ccc3N3CCOCC3)nn12 | 84% | 63% | 0%
CNC(=O)Cc1ccc(C(=O)Nc2cccc(-c3ccc(-c4nc5cccc(C)c5[nH]4)s3)c2)cc1 | 91% | 25% | 66%
CC(C)Nc1ccc(Nc2ccnc3cc4ccccc4cc23)cc1 | 100% | 81% | 37%
NC(CC1CC(=O)N1CC(=O)O)C(=O)O (stereo not given) | 95% | 0% | 56%
Cc1ccc(NC(=O)c2ccc(NCCCN(C)Cc3ccccc3)c([N+](=O)[O-])c2)cc1F | 100% | 61% | 12%
COc1ccc2ncc(F)c(CCN3CCC[C@H](CNCc4ccc5c(n4)NC(=O)CS5)C3)c2n1.Cl | 96% | 34% | 16%
Cc1[nH]c(C)c(-c2ccc(OCc3ccccc3C(F)(F)F)nc2)c(=O)c1Br | 98% | 97% | 35%
Nc1ncc(-c2ccc3nccc(-c4ccncc4)c3c2)cc1S(=O)(=O)N1CCOCC1 | 100% | 99% | 39%
CCc1cc(NC2CCN(C)CC2)nc(Nc2cccc(OC)c2)n1 | 93% | 37% | 22%
CCCCCCOc1ccc(C(=O)NCCC2CCN(CCCCCNC(=O)C=Cc3ccc(Cl)c(Cl)c3)CC2)cc1 | 99% | 10% | 13%
Clc1ccc(CNc2nc(NCCc3c[nH]cn3)nc(Nc3ccc4c(c3)OCO4)n2)cc1 | 84% | 6% | 8%

Structure (SMILES) | Inhibition (Plasmodium falciparum [1]) | Inhibition (Plasmodium falciparum [2]) | Inhibition (HepG2)
O=C(Cn1c(SCc2cccc(F)c2F)cc(=O)c2ccccc21)N(CCc1c[nH]cn1)Cc1ccc(-c2ccc(C(F)(F)F)cc2)cc1 | 100% | 72% | 18%
O=C(Nc1ccc(Cl)cc1)N1CCN(C2CCCCC2)CC1 | 93% | 0% | 17%
CCN1C(=O)C(CC(=O)Nc2cccc(Cl)c2)N(Cc2ccc(OC)c(OC)c2)C1=S (stereo not given) | 100% | 68% | 13%
CCCCCCNCCOc1ccc(-c2nc(-c3ccccc3)c(-c3ccccc3)[nH]2)cc1 | 98% | 39% | 14%
CCc1sc(N2CCC(C)CC2)nc1C(=O)Nc1ccc(F)cc1C(F)(F)F | 94% | 65% | 1%
NC(=O)CCC(NC(=O)CNC(=O)Nc1cccc(C(F)(F)F)c1)C(=O)O (stereo not given) | 97% | 93% | 1%
COc1ccc(-c2nc(NC(=O)CSc3ccccc3)sc2C)cc1 | 94% | 31% | 6%
O=C(O)C(F)(F)F.c1cc(CN2CCCCC2)cc(-c2csc(-c3nc4ccccc4[nH]3)c2)c1 | 90% | 16% | 26%
O=C(NCc1ccc(Cl)c(Cl)c1)c1ccc(-c2nc3ccc(F)cc3[nH]2)cc1 | 93% | 9% | 0%
O=C(Nc1ccc(C(F)(F)F)cc1)c1ccc(S(=O)(=O)NCC2CCCN(CC3CCCCC3)C2)cc1.O=C(O)C(F)(F)F (stereo not given) | 93% | 0% | 44%
Oc1ccc(Br)cc1C(O)CNCc1ccccc1OCc1ccccc1 (stereo not given) | 100% | 100% | 25%
Cc1ccc2[nH]c(C)c(Br)c(=O)c2c1 | 95% | 84% | 0%
OC(CNCCc1ccccc1)Cn1c2ccc(Cl)cc2c2cc(Cl)ccc21 (stereo not given) | 98% | 96% | 53%
CN1CCCC1CCNCc1ccc(-c2ccc(CNCCc3ccccc3)cn2)cc1.O=C(O)C(F)(F)F (stereo not given) | 100% | 99% | 25%
O=C(/C=C/c1ccc(I)cc1)NCCCCCN1CCC(c2c[nH]c3ccc(O)cc23)CC1 | 97% | 1% | 14%
CC(C)(C)OC(=O)N1CCN(c2ccccc2NC(=O)c2cccc(C(F)(F)F)c2Oc2ccc(F)cc2)CC1 | 100% | 9% | 3%
CCCCc1ccc(Cc2cnc3nc(N)nc(N)c3c2C)cc1 | 96% | 5% | 64%
Cc1[nH]c(C)c(-c2ccc(-c3cccc(OC(F)(F)F)c3)nc2)c(=O)c1Cl | 98% | 97% | 30%
CC(C)CSc1cc(C(=O)Nc2cc(Cl)ccc2O)ccn1 | 100% | 34% | 36%
COCCNCc1ccc(-c2ccccc2CNC2CCN(Cc3ccccc3)CC2)cc1.O=C(O)C(F)(F)F | 97% | 28% | 17%
COc1ccc(CN2CCC(NCc3cccc([N+](=O)[O-])c3)CC2)cc1.O=C(O)C(F)(F)F | 92% | 3% | 6%
CC1(C)N=C(N)N=C(N)N1c1cc(Cl)c(Cl)cc1Cl.Cl | 95% | 0% | 11%

Structure (SMILES) | Inhibition (Plasmodium falciparum [1]) | Inhibition (Plasmodium falciparum [2]) | Inhibition (HepG2)
O=C(Cn1c(=O)oc2ccccc21)N1CCC(n2c(=O)n(CCCN3CCOCC3)c3ccccc32)CC1 | 99% | 100% | 11%
CC(C)NC(=O)c1cccc(-c2cccc(OCCN3CCSCC3c3ccccc3)c2)c1 (stereo not given) | 89% | 45% | 24%
O=C(/C=C/c1ccc(I)cc1)NCCCCCN1CCC(c2c[nH]c3ccccc23)CC1 | 95% | 2% | 43%
CCCCCCCc1ccc(-c2c(C)[nH]c(C)c(Cl)c2=O)cn1 | 99% | 96% | 0%
CCCCCCc1cc(Oc2c(I)cc(C[C@H](N)C(=O)O)cc2I)ccc1O | 97% | 0% | 0%
COc1ccc2ccccc2c1C=NN=c1cc(C)[nH]c2cc(C(F)(F)F)ccc12 | 92% | 4% | 1%
COC(=O)C1=C(C)NC2=C(C(=O)CC(c3ccc(OC)c(OC)c3)C2)C1c1cccc(O)c1 (stereo not given) | 99% | 69% | 2%
CC(C)N1CCN(C(=O)c2ccc(CNCCCN3CCN(c4cccc(Cl)c4Cl)CC3)s2)CC1.Cl | 100% | 44% | 51%
Cc1nc(NC(=N)N)nc2ccc(C(C)(C)C)cc12.Cl | 96% | 91% | 4%
Cl.O=C(/C=C/c1ccc(F)cc1)NC1CCC(CCN2CCc3ccccc3CC2)CC1 (stereo not given) | 91% | 36% | 27%
COc1ccc(Cn2ncc3c4c(N)nc(N)nc4ccc32)cc1OC | 94% | 95% | 68%
Cc1ccc(C2(C)CC(C)(C)N(C(=O)COc3ccc4ccccc4c3)c3ccccc32)cc1 (stereo not given) | 100% | 98% | 0%
Cc1cccc(Nc2nccc(NCC(O)c3ccc(C(F)(F)F)cc3)n2)c1 (stereo not given) | 100% | 54% | 11%
COc1cccc(NC(=O)CSc2nc(-c3ccccc3Cl)ns2)c1 | 99% | 100% | 7%
CC(C)COc1ccc(Cl)cc1Cc1ccc(-c2nc3ccc(C(F)(F)F)cc3[nH]2)o1 | 97% | 51% | 14%
CCN1CCC(N(Cc2ccc(-c3ccc(C(F)(F)F)cc3)cc2)C(=O)Cn2c(SCc3cccc(F)c3F)cc(=O)c3ccccc32)C1.O=C(O)C(O)C(O)C(=O)O (stereo not given) | 90% | 91% | 42%
Nc1nc(N)c2c(Cl)c(N3CCOCC3)ccc2n1 | 96% | 3% | 65%
FC(F)(F)c1ccc2c(NN=Cc3cccc(Cl)c3)ccnc2c1 | 93% | 59% | 7%
CN(C)C(CNC(=O)c1cc(-c2ccncc2)c(-c2ccc(NC(=O)Nc3ccccc3)cc2)o1)c1ccccc1.O=C(O)C(F)(F)F (stereo not given) | 100% | 96% | 19%
CCOC(=O)c1ccc(NC(=O)Nc2cccc(-c3cccc(-c4nc5ccccc5[nH]4)c3)c2)cc1 | 100% | 99% | 76%
COc1cc(F)c2ncc(Cl)c(C(O)CN3CCC(NC(=O)c4ccc5c(c4)NC(=O)CS5)CC3)c2c1.Cl (stereo not given) | 98% | 68% | 15%
